The entries come from a sample that favours hits as a whole.
CHX counter: Cycloheximide Counterscreen for Small Molecule Inhibitors of Shiga Toxin; cell reporter, cycloheximide protein synthesis inhibition counterscreen; max response, %; 300,000 tested, 12% active; AID 2314, 2010; in the data active = max response mostly above about 13%, no sharp cut-off; inactive = mostly below about 14%; note: read at 38.3 µM for the half of the compounds with a filed dose; 0% is about no effect
LASV entry inh: qHTS for Inhibitors of binding or entry into cells for Lassa Virus; Lassa virus pseudotype entry inhibition, cell reporter; Potency, µM (top dose mostly 37.9 µM), inactives show top-dose activity change, negative = inhibition, hits mostly inhibitors; 300,000 tested, 1.2% active; calls by dose curve; tested in HEK293 cells; note: potency is the fitted concentration of half-maximal effect; % is set by controls: 0 for no effect and ±100 for the full control effect; nearly all actives have a fitted effect of over 50% in size
Shiga toxin inh: A qHTS for Small Molecule Inhibitors of Shiga Toxin; Vero cells, Shiga toxin protein synthesis inhibition reporter; inhibition, % at 38.7 µM; 290,000 tested, 9.2% active; in the data active = inhibition mostly above about 28%, no sharp cut-off; inactive = mostly below about 43%; note: 0% is about no effect
MARV entry inh: qHTS for inhibitors of binding or entry into cells for Marburg Virus | Marburg virus pseudotyped entry inhibition, cell reporter | Potency, µM (titrated, usually from 37.8 µM), for inactives: at the highest dose activity change, negative = inhibition, actives largely listed as inhibitors | 300,000 tested, 1.8% active; calls by dose curve; tested in HEK293 cells; note: potency is the fitted concentration of half-maximal effect; % is set by controls: 0 for no effect and ±100 for the full control effect
Vaccinia Venus: qHTS for Stage-Specific Inhibitors of Vaccinia Orthopoxvirus: Venus Reporter Primary qHTS | AID 720580, 2013 | 330,000 tested, 0.46% active | Vaccinia virus Venus reporter expression, fluorescence | Potency, µM (doses to about 36.5 µM), without a hit: top-dose activity change, negative = inhibition, hits mostly inhibitors; calls by dose curve; tested in A549 cells; note: potency is the fitted concentration of half-maximal effect; % is set by controls: 0 for no effect and ±100 for the full control effect; nearly all actives have a fitted effect of over 30% in size
Vaccinia mCherry: qHTS for Stage-Specific Inhibitors of Vaccinia Orthopoxvirus: mCherry Reporter Primary qHTS | 310,000 tested, 0.63% active | Potency, µM (top dose mostly 36.5 µM), without a hit: at the highest dose activity change, negative = inhibition, usual class: inhibitors | Vaccinia virus mCherry reporter infection, fluorescence; calls by dose curve; tested in A549 cells; note: potency is the fitted concentration of half-maximal effect; % is set by controls: 0 for no effect and ±100 for the full control effect; nearly all actives have a fitted effect of over 35% in size
Starred values were filed as active, the others as inactive; [ ] = remark or other dose.

O=c1c(-c2ccccc2)coc2cc(O)cc(O)c12 was read as Vaccinia Venus -15.9% and Vaccinia mCherry -7.1%.
For CC12CCC(CC1)C(C)(C)O2 the results were Vaccinia Venus -8.4% and Vaccinia mCherry -1.1%.
Screening CC(C)C(=O)Nc1cccc(-c2cnc3ccccc3n2)c1 returned CHX counter 21.4*, LASV entry inh -2.0%, Shiga toxin inh 35.2 and MARV entry inh inconclusive.
`CCC(C(=O)Nc1ccc(C)c(C)c1)n1c(=O)c(C(F)(F)F)nc2ccccc21` (stereo not drawn) gave LASV entry inh 14.6%[46.1 µM], Vaccinia Venus -8.0% and Vaccinia mCherry -2.0%.
`COc1cc(/C=N/Nc2ccnc(=O)[nH]2)ccc1O` gave CHX counter 32.1* and Shiga toxin inh 66.7.
`CCOC(=O)C1=C(C)OC(=Cc2ccc(OC)cc2)C1=O` gave Vaccinia Venus -3.7% and Vaccinia mCherry inactive.
`CN(C)CCCn1c(=S)[nH]c2ccccc2c1=O` gave CHX counter -2.2, LASV entry inh 1.2%[46.1 µM], Shiga toxin inh -17.1, MARV entry inh inconclusive, Vaccinia Venus -10.9% and Vaccinia mCherry inactive.
`O=C(c1cc([N+](=O)[O-])ccc1N1CCOCC1)N1CCN(c2ccccc2)CC1` gave CHX counter -3.8 and Shiga toxin inh -2.6.
CC(CCc1ccccc1)NC(=O)Cn1c(=O)nc(-c2ccccc2)c2cc(Cl)ccc21 (stereo not drawn) was read as LASV entry inh -18.8%[46.1 µM], Vaccinia Venus -13.1% and Vaccinia mCherry inactive.
Cc1onc(-c2ccccc2Cl)c1C(=O)O/N=C(\N)c1ccccc1 was read as CHX counter 23.1* and Shiga toxin inh 19.0.
COc1ccc(N2CC(NS(=O)(=O)c3ccc(F)cc3)CC2=O)cc1 (stereo not drawn) was read as LASV entry inh 1.7%, MARV entry inh 0.7%[46.1 µM], Vaccinia Venus -2.0% and Vaccinia mCherry 0.4%.
Screening CCOC(=O)N1CCc2cc(OC)c(OC)c3c2c1cc1cc(OC)c(OC)cc13 returned LASV entry inh inconclusive, MARV entry inh 7.94µM*, Vaccinia Venus inconclusive and Vaccinia mCherry -29.6%.
`CNC(=O)c1ccc(OCc2ccccc2)c(OC)c1` gave CHX counter 19.7*, LASV entry inh 11.1%, Shiga toxin inh 19.5, MARV entry inh inconclusive and Vaccinia Venus -15.7%.
For Cc1cccc(N2CC(C(=O)NC3CCCCCC3)CC2=O)c1C (stereo not drawn) the results were LASV entry inh -0.4%, MARV entry inh 0.9%, Vaccinia Venus -17.1% and Vaccinia mCherry inactive.
Oc1ccc(C=Nc2ccc3ncccc3c2)c(O)c1 was read as CHX counter 55.8*, Shiga toxin inh 106.0* and MARV entry inh -2.8%.
`COc1ccc(NC(=O)Nc2ccc3[nH]ccc3c2)cc1` gave LASV entry inh -3.8%, MARV entry inh 12.3%, Vaccinia Venus -2.0% and Vaccinia mCherry -8.0%.
For OCCN1CN=C(Nc2nc3ccccc3o2)NC1 the results were CHX counter -1.3, LASV entry inh 4.2%, Shiga toxin inh -4.0, MARV entry inh -2.7%[46.1 µM], Vaccinia Venus -12.3% and Vaccinia mCherry inactive.
For COC(=O)c1c(NC(=O)CSc2ncnc3c2cnn3-c2ccccc2Cl)sc2c1CCCC2 the results were CHX counter -2.2, LASV entry inh 5.8µM*, Shiga toxin inh 10.8 and MARV entry inh inconclusive.
For COc1ccc(Nc2cc(C)c3cc(NC(=O)Cc4ccc(Cl)cc4)ccc3n2)cc1 the results were LASV entry inh 0.6%[46.1 µM], Vaccinia Venus inconclusive and Vaccinia mCherry -19.6%.
For CCC1(COC(=O)Nc2cccc(Cl)c2)COC1 the results were CHX counter 22.0*, LASV entry inh 14.1%, Shiga toxin inh 50.7 and MARV entry inh -0.9%.

Screens from PubChem.
